Source: PubChem BioAssay (NCI)
Compounds without any hit were thinned out: in the full panel of roughly 83,000, 20% have a hit.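 A percent growth of 40 corresponds to 60% growth inhibition; 0 means no net growth; -100 means all cells died. Active threshold: below 10.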 Active and inactive are the calls of the source.

These compounds were tested on SK-OV-3 ovarian (assay: NCI-60 one-dose screen, 48 h (100 = growth as untreated, 0 = no growth, -100 = all killed)). Conditions: 10 µM.
Experimental: Growth inhibition of the SK-OV-3 human tumor cell line is measured as a screen for anti-cancer activity. Cells are grown in 96 well plates and exposed to the test compound for 48 hours. Compounds are tested at a single concentration, which is 10^-5 M for most compounds. The reported endpoint is percent growth (GI% or GIPRCNT), where numbers from 0 - 100% represent growth inhibition, and numbers from -100% - 0 represent cell death. For example, a value of 40 represents 60% growth inhibition. A value of 0 means no net growth occurred over the course of the experiment. A value of -40 indicates 40% of cells at the beginning of the experiment died by the end of the experiment. A value of -100 means all cells are dead at the end of the experiment.
NCI-60 Human Tumor Cell Lines Screen was performed using the standard one-dose NCI protocol, which is described in more detail at https://dtp.cancer.gov/discovery_development/nci-60/default.htm.
Compounds with GIPRCNT values below 10 were considered active. Activity score was based on GIPRCNT using the following formula: […]
Score is 0 for GIPRCNT values of 100 or above, 50 for GIPRCNT values of 0, and 100 for GIPRCNT values of -100.

Row | Compound | growth
1 | N#Cc1c(-c2ccc(Cl)cc2)cc(-c2cc(O)ccc2O)nc1N | 45.2% (inactive)
2 | Cc1c(Cl)cccc1NC(=O)CCCl | 104% (inactive)
3 | Cc1ccc(/C=C2/C(=O)N(C)c3ccc(S(=O)(=O)Nc4ccc(C(C)(C)C)cc4)cc32)s1 | 89.6% (inactive)
4 | C=C(NC(=O)C(=C)NC(=O)c1csc(C2=NC3c4csc(n4)C4NC(=O)c5csc(n5)C(C(C)(O)C(C)O)NC(=O)C5CSC(=N5)C(=CC)NC(=O)C(C(C)O)NC(=O)c5csc(n5)C3(CC2)NC(=O)C(C)NC(=O)C(=C)NC(=O)C(C)NC(=O)C(C(C)CC)NC2C=Cc3c(C(C)O)cc(nc3C2O)C(=O)OC4C)n1)C(N)=O (stereo not given) | 99.8% (inactive)
5 | COc1ccc(C(=O)COc2cccc(/C=C3\Cc4ccccc4C3=O)c2)cc1 | 95.8% (inactive)
6 | COc1ccc(Cl)cc1Nc1nc(C(F)(F)F)ccc1C(=O)N/N=C/c1ccc(Cl)cc1 | 44.5% (inactive)
7 | COc1cc2c3c(n(C4CCN(C)CC4)c(=O)c2cc1OC)-c1cc2c(cc1C3=O)OCO2 | 48.7% (inactive)
8 | CCc1ccc(C2=NN(c3ccc(S(C)(=O)=O)cc3)C(=O)CC2)cc1 | 28.7% (inactive)
9 | CC(C)N(CCOc1ccc(-c2nc3sccn3c2-c2ccnc(S(C)(=O)=O)n2)cc1)C(C)C | 90.3% (inactive)
10 | NS(=O)(=O)c1ccc(N2N=C(c3ccccc3)CCC2=O)cc1 | 113% (inactive)
11 | CCN(CC)CCCOc1cccc2c1C(=O)c1cccc(OCCCN(CC)CC)c1C2=O | 41.5% (inactive)
12 | CNC(=O)c1cc(Oc2ccc3c(c2)sc2nc(-c4ccc(NC(=O)Nc5ccc(Cl)c(C(F)(F)F)c5)cc4)cn23)ccn1 | 93.1% (inactive)
13 | COc1ccc2c(c1)OC(N)=C(C#N)C2c1cc(OC)c(OC)c(OC)c1 (stereo not given) | 50% (inactive)
14 | Cc1cn(-c2cc(F)cc(NC(=O)c3ccc(C)c(Nc4nccc(-c5cccnc5)n4)c3)c2)cn1 | 2.64% (active)
15 | CCn1c(CSc2nc3ccccc3c(=O)n2CCc2ccccc2)n[nH]c1=S | 97.9% (inactive)
16 | CSc1ccc(-c2cc(-c3ccc(NC(=O)CCCN4CCCC4)cc3)nc(-c3ccc(NC(=O)CCCN4CCCC4)cc3)c2)cc1 | 75.2% (inactive)
17 | CN1C(=O)C2(Nc3cc(Cl)ccc3S2)c2cc(Cl)ccc21 (stereo not given) | 96.1% (inactive)
18 | O=C(Nc1ccc(NS(=O)(=O)c2ccc(F)cc2)cc1)C12CC3CC(CC(C3)C1)C2 | 92.5% (inactive)
19 | CN(C)CCCN1c2ccccc2CCc2ccc(Cl)cc21 | 82.4% (inactive)
20 | O=C(CCCCC(=O)Oc1c(Cl)cc(Cl)cc1[N+](=O)[O-])Oc1c(Cl)cc(Cl)cc1[N+](=O)[O-] | 103% (inactive)

Row | Compound | growth
21 | CCC1NC(=O)c2cc(S(N)(=O)=O)c(Cl)cc2N1 (stereo not given) | 118% (inactive)
22 | CSc1nc(S(C)(=O)=O)nc2[nH]c(=O)[nH]c12 | 115% (inactive)
23 | COc1cc(N)c2ncccc2c1SC | 108% (inactive)
24 | O=C(O)c1cc([N+](=O)[O-])ccc1Oc1ccccc1 | 106% (inactive)
25 | CCC(C)[C@H](NC(C)=O)C(=O)N[C@@H](CCCNC(=N)N)C(=O)N[C@@H](CCCCN)C(=O)N[C@@H](CC1CCC(O)CC1)C(=O)NC(C(=O)N[C@@H](CCSC)C(=O)N[C@@H](CCCNC(=N)N)C(=O)N[C@@]1(C)CCC/C=C\CCC[C@@](C)(C(=O)NC(C(=O)N[C@@H](CCC(=O)O)C(=O)N[C@@H](CC(C)C)C(=O)N[C@H](C(=O)N[C@@H](CCC(=O)O)C(N)=O)C(C)C)[C@@H](C)O)NC(=O)[C@H](CCC(N)=O)NC(=O)[C@H](CC(C)C)NC(=O)[C@H](CC(C)C)NC1=O)[C@@H](C)O (stereo not given in full) | 98.4% (inactive)
26 | Cc1ccc(-n2nnnc2N)c(C)c1 | 113% (inactive)
27 | COc1cc2cc(Oc3ccc(NC(=O)c4cc(C(F)(F)F)cc(C(F)(F)F)c4)cc3)c(C)nc2cc1OC | 44.5% (inactive)
28 | Cc1ccc(NCCNCC(C)(C)O)c2c(=O)c3ccc(Cl)cc3sc12 | 79.1% (inactive)
29 | COc1cc2cc(Oc3ccc(NC(=O)Nc4cccc(C(F)(F)F)c4)cc3)c(C)nc2cc1OC | 3.35% (active)
30 | C[C@@H](O)[C@H]1C(=O)N2C(C(=O)O)=C(SC3CN[C@H](C(=O)N(C)C)C3)[C@H](C)[C@H]12 (stereo not given in full) | 115% (inactive)
31 | O=C1c2ccccc2C(=O)c2c1ccc(C(Br)Br)c2Cl | 93.4% (inactive)
32 | Cc1ccc(N=Nc2ccccc2)cc1 | 89.4% (inactive)
33 | CC(C)(C)OC(=O)N1CCc2c(sc3ncnc(N/N=C/c4ccccc4Br)c23)C1 | 114% (inactive)
34 | O=C1/C(=C/c2cccc(F)c2)Cc2ccccc21 | 108% (inactive)
35 | COc1ccc(-c2nn(-c3cccc(Cl)c3)cc2-c2c(C#N)c(=O)n3[nH]c(-c4ccccc4)nc3c2C#N)cc1 | 102% (inactive)
36 | COc1ccc(-c2csc(NC(=O)c3ccc(Cc4n[nH]c(=O)c5cccnc45)cc3)n2)cc1 | 95.1% (inactive)
37 | Cc1c[nH]c(=O)n(Cc2nnc(CCC(=O)c3nc4ccccc4[nH]3)o2)c1=O | -7.95% (active)
38 | COc1cc(NC(=O)Nc2cnc(Nc3ccc(N4CCOCC4)cc3)nc2Oc2cccc(OC)c2)cc(OC)c1 | 42.2% (inactive)
39 | c1cncc(-c2csc(-c3c[nH]c4ccccc34)n2)c1 | 79.3% (inactive)
40 | O=C(COc1cccc(/C=C2\CSc3ccccc3C2=O)c1)c1ccc(Cl)cc1 | 104% (inactive)
